PubChem BioAssay (EPA / NIEHS)
A structure can be active in one record and inactive in another. The source made the active and inactive calls. The calls were made as follows: active = hit-call score of the fitted dose curve at least 0.9, where 1 is the maximum; inactive = score below 0.9.

These compounds were tested on Interleukin 17F (IL17F), IL17F (gene 112744) (assay: BSK_BT_xIL17F: BioMAP Diversity Plus: BT Assay for Interleukin 17F (IL17F) Biomarker Activity (AID 2284243)). Conditions: primary human B cells with PBMC.
Experimental: BSK_BT is a cell-based, multiplexed-readout assay that uses B cell and peripheral blood mononuclear cells, a human vascular primary cell co-culture, with measurements taken at 24 hours after chemical dosing in a microplate: 96-well plate.BSK_BT_xIL17F is an assay component measured in the BSK_BT assay. It measures secreted IL-17F related to regulation of gene expression using LumineX xMAP technology.Data from the assay component BSK_BT_xIL17F was analyzed at the endpoint, BSK_BT_xIL17F, in the positive analysis fitting direction relative to DMSO as the negative control and baseline of activity. Using a type of cytokine quantitation reporter, gain or loss-of-signal activity can be used to understand protein changes. To generalize the intended target to other relatable targets, this assay endpoint is annotated to the 'cytokine' intended target family, where the subfamily is 'interleukins'.
The levels of cell surface (or secreted, indicated by the prefix "s") biomarker endpoints were measured by ELISA. Overt cytotoxicity to cells in confluent adherent cultures (all systems other than the BT system) was assessed by measuring total protein levels using sulforhodamine B (SRB) staining in parallel cultures at the time of biomarker measurements, indicated as SRB endpoints. For proliferation assays for adherent cell types, individual cell types are cultured at sub-confluence and relative cell numbers quantified by SRB staining at time points optimized for each system (48 h: 3C and CASM3C systems; 72 h: BT and HDF3CGF systems; 96 h: SAg system). SRB was performed by staining cells with 0.1% SRB after fixation with 10% TCA and reading wells at 560 nm.Viability and proliferation of PBMC (T cells) was quantified by Alamar Blue reduction for the SAg and BT systems. For PBMC viability (referred to as PBMC Cytotoxicity within the assay endpoint names), cells were plated (75,000/well in a 96-well plate) and then chemical samples added for 1 h before addition of activators, SEB and TSST-1 (20 ng/mL final concentration each). Cells were incubated for 90 h. Then, Alamar Blue (20 uL/well) (Invitrogen, Cat DAL1100) was added for 6 h, and the plates were read with a fluorescence microplate reader at 546/580 nm (excitation/emission). For PBMC proliferation, cells were plated and activated as above but incubated for only 16 h prior to addition of Alamar Blue. Plates were read after 6 h.

AC50, active:
CN(C)c1ccc(C(c2ccccc2)c2ccc(N(C)C)cc2)cc1 29 µM
OC(C(F)(F)F)(C(F)(F)F)C(O)(C(F)(F)F)C(F)(F)F 13.1 µM
COC(=O)/C=C\C(=O)OC 20 µM
CCCCCCCCCCCCCCCCCC[N+](C)(C)C 2.08 µM

outcome, inactive:
Cc1cc(-n2nc3ccc(Cl)cc3n2)c(O)c(C(C)(C)C)c1
OC(C(F)(F)F)(C(F)(F)F)C(O)(C(F)(F)F)C(F)(F)F
O=C(C(=O)c1ccccc1)c1ccccc1
Sc1nc2ccccc2s1
Oc1cccc2ccccc12
CCCCCCCCCC/C=C/C1CC(=O)OC1=O (stereo unspecified)
CCCCCCC(O)CCCCCCCCCCC(=O)OC (stereo unspecified)
CC(C)CC(=O)CC(C)CC(C)C (stereo unspecified)
CCCCCCCCCCC1CO1 (stereo unspecified)
CN(C)CCC(c1ccc(Cl)cc1)c1ccccn1 (stereo unspecified)
CC[N+](CC)(CC(=O)Nc1c(C)cccc1C)Cc1ccccc1
Cc1cccnc1
